# Measured values published in the supplement of paper PMC10037445.
# In all, about 2,900 compounds were measured (“NF-kB SEAP reporter activity, fold change vs agonist alone”: median about 0.99, highest 2% from about 2.6 on). What follows is part of a selection rich in the highest values, with near analogues and random picks from the rest.
# Legend:
# RAW-Dual [1] = assay: NF-kB SEAP reporter activity, fold change vs agonist alone; cytotoxicity flag (confluency mask): cytotoxic (confluency <70% of control); higher = enhanced NF-kB activity
# Summary of the method: (§1)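 Library stock was pin-tooled at 50 nL into 384-well plates of RAW-Dual macrophages (50,000 cells/well, DMEM), followed 1 h later by a PRR agonist, and the cells were kept at 37 °C, 5% CO2. Supernatant collected after 20 hours was read for IRF by QuantiLuc luminescence and for NF-κB by QuantiBlue absorbance at 620 nm. Reporter activity is fold change over agonist-alone wells, and a well counted as cytotoxic when its IncuCyte confluency was below 70% of agonist controls in both mask sets.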
# RAW-Dual [2] = assay: NF-kB SEAP reporter activity, fold change vs agonist alone; higher = enhanced NF-kB activity
# Summary of the method: as §1
# RAW-Dual [3] = assay: NF-kB SEAP reporter activity, fold change vs agonist alone; cytotoxicity flag (confluency mask): not cytotoxic; higher = enhanced NF-kB activity
# Summary of the method: as §1
# [4] = agonist: ODN 1826 (TLR9) 0.5 ug/mL
# [5] = agonist: Pam2CSK4 (TLR2/6) 0.1 ug/mL
# [6] = agonist: Pam3CSK4 (TLR2/1) 0.1 ug/mL
# [7] = library stock concentration (final ~1000-fold dilution): 10 mM, cytotoxicity flag (confluency mask): not cytotoxic, agonist: Imiquimod (TLR7) […]
# [8] = library stock concentration (final ~1000-fold dilution): 10 mM, cytotoxicity flag (confluency mask): not cytotoxic, agonist: MPLA (TLR4) […]
# [9] = library stock concentration (final ~1000-fold dilution): 10 mM water, cytotoxicity flag (confluency mask): not cytotoxic, agonist: Imiquimod (TLR7) […]
# [10] = library stock concentration (final ~1000-fold dilution): 10 mM water, cytotoxicity flag (confluency mask): not cytotoxic, agonist: MPLA (TLR4) […]
smiles,measurement,setting,value
CCn1cc(-c2cccc(C(F)(F)F)c2)c2sc(C(=N)NC3CCS(=O)(=O)CC3)cc2c1=O (library stock concentration (final ~1000-fold dilution): 10 mM),NF-kB SEAP reporter activity,RAW-Dual [1]; agonist: LPS (TLR4) 0.1 ug/mL,3.13
same,NF-kB SEAP reporter activity,RAW-Dual [1]; [4],0.721
same,NF-kB SEAP reporter activity,RAW-Dual [1]; [5],1.15
same,NF-kB SEAP reporter activity,RAW-Dual [1]; [6],1.12
CCCNC(=O)C1OC1C(=O)NC(C(=O)N1CCCC1C(=O)OC)C(C)CC (centres undefined),NF-kB SEAP reporter activity,RAW-Dual [2]; [7],0.821
same,NF-kB SEAP reporter activity,RAW-Dual [2]; [8],1.04
CCCNC(=O)C1OC1C(=O)NC(C(=O)N1CCCC1C(=O)OC)C(C)CC (centres undefined) (library stock concentration (final ~1000-fold dilution): 10 mM),NF-kB SEAP reporter activity,RAW-Dual [3]; agonist: LPS (TLR4) 0.1 ug/mL,1.06
same,NF-kB SEAP reporter activity,RAW-Dual [3]; [4],0.881
same,NF-kB SEAP reporter activity,RAW-Dual [3]; [5],0.854
same,NF-kB SEAP reporter activity,RAW-Dual [3]; [6],0.799
Cl.NCCOCCOCCNC(=O)Cc1ccc(Nc2nc(NCc3ccc(F)cc3)nc(NCC3CCCCC3)n2)cc1,NF-kB SEAP reporter activity,"RAW-Dual [2]; library stock concentration (final ~1000-fold dilution): 10 mM, cytotoxicity flag (confluency mask): cytotoxic (confluency <70% of control), agonist: Imiquimod (TLR7) […]",1.05
same,NF-kB SEAP reporter activity,"RAW-Dual [2]; library stock concentration (final ~1000-fold dilution): 10 mM, cytotoxicity flag (confluency mask): cytotoxic (confluency <70% of control), agonist: MPLA (TLR4) […]",1.59
Cl.NCCOCCOCCNC(=O)Cc1ccc(Nc2nc(NCc3ccc(F)cc3)nc(NCC3CCCCC3)n2)cc1 (library stock concentration (final ~1000-fold dilution): 10 mM),NF-kB SEAP reporter activity,RAW-Dual [1]; agonist: LPS (TLR4) 0.1 ug/mL,0.643
same,NF-kB SEAP reporter activity,RAW-Dual [1]; [4],0.852
same,NF-kB SEAP reporter activity,RAW-Dual [1]; [5],0.738
same,NF-kB SEAP reporter activity,RAW-Dual [1]; [6],0.911
O=C(Nc1nccs1)C(c1cc(F)ccc1O)N1Cc2ccccc2C1=O (centres undefined),NF-kB SEAP reporter activity,RAW-Dual [2]; [7],0.944
same,NF-kB SEAP reporter activity,RAW-Dual [2]; [8],0.982
O=C(Nc1nccs1)C(c1cc(F)ccc1O)N1Cc2ccccc2C1=O (centres undefined) (library stock concentration (final ~1000-fold dilution): 10 mM),NF-kB SEAP reporter activity,RAW-Dual [3]; agonist: LPS (TLR4) 0.1 ug/mL,0.902
same,NF-kB SEAP reporter activity,RAW-Dual [3]; [4],0.989
same,NF-kB SEAP reporter activity,RAW-Dual [3]; [5],0.865
same,NF-kB SEAP reporter activity,RAW-Dual [3]; [6],1.02
CCOC(=O)CC(=O)O,NF-kB SEAP reporter activity,RAW-Dual [2]; [9],0.955
same,NF-kB SEAP reporter activity,RAW-Dual [2]; [10],1
CCOC(=O)CC(=O)O (library stock concentration (final ~1000-fold dilution): 10 mM water),NF-kB SEAP reporter activity,RAW-Dual [3]; agonist: LPS (TLR4) 0.1 ug/mL,1.31
same,NF-kB SEAP reporter activity,RAW-Dual [3]; [4],1.09
same,NF-kB SEAP reporter activity,RAW-Dual [3]; [5],1.18
same,NF-kB SEAP reporter activity,RAW-Dual [3]; [6],1.03
CCCCOc1cc(C(=O)NCCN(CC)CC)c2ccccc2n1.Cl,NF-kB SEAP reporter activity,RAW-Dual [2]; [7],1.57
same,NF-kB SEAP reporter activity,RAW-Dual [2]; [8],1.01
CCCCOc1cc(C(=O)NCCN(CC)CC)c2ccccc2n1.Cl (library stock concentration (final ~1000-fold dilution): 10 mM),NF-kB SEAP reporter activity,RAW-Dual [3]; agonist: LPS (TLR4) 0.1 ug/mL,0.994
same,NF-kB SEAP reporter activity,RAW-Dual [3]; [4],0.959
same,NF-kB SEAP reporter activity,RAW-Dual [3]; [5],0.866
same,NF-kB SEAP reporter activity,RAW-Dual [3]; [6],1.09
CN1CCOC(c2ccccc2)c2ccccc2C1.Cl (centres undefined),NF-kB SEAP reporter activity,RAW-Dual [2]; [9],1.12
same,NF-kB SEAP reporter activity,RAW-Dual [2]; [10],1.03
CN1CCOC(c2ccccc2)c2ccccc2C1.Cl (centres undefined) (library stock concentration (final ~1000-fold dilution): 10 mM water),NF-kB SEAP reporter activity,RAW-Dual [3]; agonist: LPS (TLR4) 0.1 ug/mL,1.36
same,NF-kB SEAP reporter activity,RAW-Dual [3]; [4],0.943
same,NF-kB SEAP reporter activity,RAW-Dual [3]; [5],1.05
same,NF-kB SEAP reporter activity,RAW-Dual [3]; [6],0.969
COc1ccc(S(=O)(=O)N(CCO)c2ccccc2CN(C)CC=Cc2ccc(Cl)cc2)cc1,NF-kB SEAP reporter activity,RAW-Dual [2]; [7],0.802
same,NF-kB SEAP reporter activity,RAW-Dual [2]; [8],1.07
COc1ccc(S(=O)(=O)N(C(C)=O)c2ccccc2/C=C/c2cc[n+]([O-])cc2)cc1,NF-kB SEAP reporter activity,RAW-Dual [2]; [7],2.17
same,NF-kB SEAP reporter activity,RAW-Dual [2]; [8],1.61
COc1ccc(S(=O)(=O)N(C(C)=O)c2ccccc2/C=C/c2cc[n+]([O-])cc2)cc1 (library stock concentration (final ~1000-fold dilution): 10 mM),NF-kB SEAP reporter activity,RAW-Dual [3]; agonist: LPS (TLR4) 0.1 ug/mL,1.85
same,NF-kB SEAP reporter activity,RAW-Dual [3]; [4],2.59
same,NF-kB SEAP reporter activity,RAW-Dual [3]; [5],1.94
same,NF-kB SEAP reporter activity,RAW-Dual [3]; [6],1.43
COc1ccc(S(=O)(=O)N(CCO)c2ccccc2CN(C)CC=Cc2ccc(Cl)cc2)cc1 (library stock concentration (final ~1000-fold dilution): 10 mM),NF-kB SEAP reporter activity,RAW-Dual [3]; agonist: LPS (TLR4) 0.1 ug/mL,0.958
same,NF-kB SEAP reporter activity,RAW-Dual [3]; [4],0.257
same,NF-kB SEAP reporter activity,RAW-Dual [3]; [5],0.537
same,NF-kB SEAP reporter activity,RAW-Dual [3]; [6],0.372
C=C1C(CO)C(O)CC1n1cnc2c(=O)nc(N)[nH]c21 (centres undefined) (library stock concentration (final ~1000-fold dilution): 10 mM),NF-kB SEAP reporter activity,RAW-Dual [3]; agonist: LPS (TLR4) 0.1 ug/mL,1.32
same,NF-kB SEAP reporter activity,RAW-Dual [3]; [4],0.996
same,NF-kB SEAP reporter activity,RAW-Dual [3]; [5],1.37
same,NF-kB SEAP reporter activity,RAW-Dual [3]; [6],0.846
C=C1C(CO)C(O)CC1n1cnc2c(=O)nc(N)[nH]c21 (centres undefined),NF-kB SEAP reporter activity,RAW-Dual [2]; [8],1.07
CNC1C(O)C(OC2C(NC(=O)C(O)CN)CC(N)C(OC3OC(CN)C(O)C(O)C3O)C2O)OCC1(C)O.O=S(=O)(O)O (centres undefined) (library stock concentration (final ~1000-fold dilution): 10 mM water),NF-kB SEAP reporter activity,RAW-Dual [3]; agonist: LPS (TLR4) 0.1 ug/mL,1.03
same,NF-kB SEAP reporter activity,RAW-Dual [3]; [4],1.09
same,NF-kB SEAP reporter activity,RAW-Dual [3]; [5],1.3
same,NF-kB SEAP reporter activity,RAW-Dual [3]; [6],1.14
CNC1C(O)C(OC2C(NC(=O)C(O)CN)CC(N)C(OC3OC(CN)C(O)C(O)C3O)C2O)OCC1(C)O.O=S(=O)(O)O (centres undefined),NF-kB SEAP reporter activity,RAW-Dual [2]; [9],0.944
same,NF-kB SEAP reporter activity,RAW-Dual [2]; [10],1.01
COc1ccc(C(NC(=O)c2cnc(-c3cccnn3)nc2O)c2ccc(OC)cc2)cc1,NF-kB SEAP reporter activity,RAW-Dual [2]; [7],0.974
same,NF-kB SEAP reporter activity,RAW-Dual [2]; [8],1.03
COc1ccc(C(NC(=O)c2cnc(-c3cccnn3)nc2O)c2ccc(OC)cc2)cc1 (library stock concentration (final ~1000-fold dilution): 10 mM),NF-kB SEAP reporter activity,RAW-Dual [3]; agonist: LPS (TLR4) 0.1 ug/mL,2.9
same,NF-kB SEAP reporter activity,RAW-Dual [3]; [4],0.861
same,NF-kB SEAP reporter activity,RAW-Dual [3]; [5],0.898
same,NF-kB SEAP reporter activity,RAW-Dual [3]; [6],1.02
O=C(O)c1ccc(Br)c(O)c1 (library stock concentration (final ~1000-fold dilution): 10 mM),NF-kB SEAP reporter activity,RAW-Dual [3]; agonist: LPS (TLR4) 0.1 ug/mL,1.11
same,NF-kB SEAP reporter activity,RAW-Dual [3]; [4],0.975
same,NF-kB SEAP reporter activity,RAW-Dual [3]; [5],1.09
same,NF-kB SEAP reporter activity,RAW-Dual [3]; [6],0.729
O=C(O)c1ccc(Br)c(O)c1,NF-kB SEAP reporter activity,RAW-Dual [2]; [8],1.11
